Assay outcomes: PubChem, National Center for Advancing Translational Sciences (NCATS)
In the library only some 2.4% were active in any assay of this set; here they are far more common.
D2 ag-1: agonists of human D2 dopamine receptor; P14416; HEK293 T-REx D2 cells, calcium flux agonist mode; activation, % at 2 µM; actives 0.53% (n = 340,000); AID 485358;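 active means activation over 3 SD above normal in the single-dose calcium agonist read, cut at about 30% in these data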
Target sequence (P14416 whole entry, looked up): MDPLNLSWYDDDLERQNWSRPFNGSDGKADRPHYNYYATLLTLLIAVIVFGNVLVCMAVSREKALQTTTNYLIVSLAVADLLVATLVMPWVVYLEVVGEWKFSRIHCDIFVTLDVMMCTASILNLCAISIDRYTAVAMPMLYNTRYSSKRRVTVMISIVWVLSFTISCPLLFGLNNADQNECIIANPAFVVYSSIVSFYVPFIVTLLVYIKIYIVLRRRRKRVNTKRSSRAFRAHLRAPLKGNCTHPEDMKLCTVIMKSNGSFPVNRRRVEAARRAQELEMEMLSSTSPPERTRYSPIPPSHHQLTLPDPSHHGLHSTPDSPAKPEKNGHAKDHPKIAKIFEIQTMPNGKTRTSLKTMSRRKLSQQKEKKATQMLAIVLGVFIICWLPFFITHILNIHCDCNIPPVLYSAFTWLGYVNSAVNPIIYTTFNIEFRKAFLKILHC
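Tetracycline-induced HEK293 Trex cells with D2 receptor force-coupled to calcium signaling, plated overnight at 30 C and loaded with no-wash calcium dye. Calcium flux read kinetically for 180 s after compound addition; responses flag agonists.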
D2 ag-2: activates the human D2 dopamine receptor. P14416. DiscoveRx PathHunter D2 beta-arrestin, luminescence, 90 min; 100% = 57 uM dopamine signal. activation, % (concentration not given with the values). actives 0.084% (n = 360,000). AID 624465; in the data active means activation above about 40%; inconclusive means between about 15% and that limit
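Agonist mode: compounds alone added to overnight-plated D2 PathHunter cells for 90 min at 37 C, with 57 uM final dopamine (EC100) defining full response. Beta-arrestin recruitment detected by chemiluminescent reagent, read after 1 h at ambient temperature.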
D2 PAM-1: potentiates the human D2 dopamine receptor allosterically; potentiation, % (test concentration not listed); DiscoveRx D2 beta-arrestin cells, luminescence, 90 min; 100% = 57 uM dopamine signal; actives 0.23% (n = 360,000); AID 624464; P14416; in the data active means potentiation above about 50%; inconclusive means mostly about 30% to 49%
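PathHunter beta-arrestin assay in DiscoveRx D2 cells. Compounds were added with an EC20 of dopamine (50 nM final) for 90 min at 37 deg C. Luminescence was read 1 h after detection reagent, with 57 uM dopamine as the EC100 control.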
D2 PAM-2: D2 dopamine receptor (human) potentiation; potentiation, % at 10 µM; P14416; HEK293 T-REx D2, calcium flux, EC20 dopamine potentiation; actives 0.34% (n = 340,000);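 active means potentiation over 3 SD above the plate norm, cut at about 30% in these data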
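Cells plated with tetracycline inducer and held overnight at 30 C; calcium dye loaded 30–90 min at room temperature; baseline taken, compound added and read 180 s; EC20 dopamine then added and read 180 s.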
D2 antagonist: D2 dopamine receptor (human) antagonism; P14416; HEK293 TREx D2 cells, calcium flux, dopamine EC80; inhibition, % at 10 µM; actives 2% (n = 340,000); AID 485344; in the data active means inhibition above about 30%; inactive means below that, where a call was filed
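Dopamine at EC80 is the agonist stimulus; test compounds precede it by 180 s. Calcium flux read kinetically in a force-coupled, inducible HEK293 T-REx D2 cell line.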
Of the large screens only hits and unclear results are named; the others gave an inactive call.

Cc1ccc(NC(=O)Cn2c(C)cc(C)c(C#N)c2=O)cc1	none (no result: D2 ag-2, D2 PAM-1, D2 antagonist)
CC(=O)c1ccc(NC(=O)C2(c3ccccc3)CCOCC2)cc1	none
CCCOC(=O)Nc1ccc(C(N)=O)cc1	none
O=C(CN1CCN(Cc2ccccc2F)C1=O)NC1CCCC1	D2 antagonist 40
CCn1c(SCC(=O)Nc2ccc(C(C)=O)cc2)nc2ccccc21	none
O=C(Nc1ccc(F)c(Cl)c1)c1cc(S(=O)(=O)NCc2ccc3c(c2)OCO3)ccc1F	none (no result: D2 ag-2, D2 PAM-1, D2 antagonist)
CC(C)(C)C1CCc2c(sc(NC(=O)Cn3nnc(-c4cccc(C(F)(F)F)c4)n3)c2C#N)C1 (stereo unspecified)	none (no result: D2 ag-2, D2 PAM-1, D2 antagonist)
Cc1ccc(NC(=O)CCSc2nc(-c3ccc4c(c3)OCO4)cc(C(F)(F)F)n2)cc1	none (no result: D2 ag-2, D2 PAM-1, D2 antagonist)
CC1(C)N=C(SCc2ccc(F)cc2)c2ccccc2N1	none (no result: D2 ag-2, D2 PAM-1, D2 antagonist)
Cc1ccc(CN2CCN(CCC(C)C)C(CCO)C2)s1 (stereo unspecified)	D2 antagonist 57
O=c1c(Cc2ccc(F)cc2)c(O)ccn1Cc1ccc(Cl)cc1Cl	D2 antagonist 44
Cc1cc(NC(=O)CN2C(=O)N(C)C3(CCCCC3)C2=O)ccc1Br	D2 antagonist 33.4
CC1(c2ccc(OC(F)F)cc2)NC(=O)N(CC(=O)Nc2ccc(F)cc2)C1=O (stereo unspecified)	none
C[C@H](NC(=O)c1nc[nH]c1C(=O)N[C@@H](C)c1ccccc1)c1ccccc1	none
C=CCNC(=O)c1cc(Cl)ccc1Cl	D2 PAM-2 33
COc1cccc(C(=O)Nc2ccc(C(=O)OCc3cc(=O)n4nc(C5CC5)sc4n3)cc2)c1	none (no result: D2 ag-2, D2 PAM-1, D2 antagonist)
CCCS(=O)(=O)NC(=O)C1(C)CCN(C(=O)c2cc(OC)c(OC)c(OC)c2)C1 (stereo unspecified)	none (no result: D2 ag-1, D2 PAM-2, D2 antagonist)
CCOC(=O)c1c(NC(=O)OC)sc(C(=O)N(C)C)c1C	D2 antagonist 69
CC1=C(C(=O)N2CCN(c3ccccc3)CC2)C2(CCCCC2)OC1=O	none (no result: D2 ag-2, D2 PAM-1, D2 antagonist)
COc1ccc(-c2sc(C(=O)c3ccc(Cl)cc3Cl)cc2CC(=O)O)cc1	none
Cc1nn(-c2ccccc2)c(Cl)c1/C=N/NC(=O)CNC(=O)c1ccccc1Cl	D2 antagonist 46
Cc1ccccc1Nc1c(-c2ccsc2)nc2c(C)cccn12	none (no result: D2 ag-2, D2 PAM-1, D2 antagonist)
CCOC(=O)C1C(=O)C=C(/C=C/c2ccc(N(C)C)cc2)CC1c1ccccc1 (stereo unspecified)	D2 ag-1 52.0, D2 antagonist 33.3
Cc1[nH]n2c(=O)c3c(nc2c1-c1ccc(Cl)cc1)CCC3	D2 antagonist 75
COc1cc(CNC(=O)c2cc(-c3cc(Cl)ccc3OC)n[nH]2)cc(OC)c1	none (no result: D2 ag-1, D2 PAM-2, D2 antagonist)
Cc1coc2c(C)c3oc(=O)c(CCC(=O)NCCCN4CCOCC4)c(C)c3cc12	none
N/C(=N\OC(=O)c1cccc([N+](=O)[O-])c1)c1ccccn1	D2 ag-2 inconclusive
CNC(=S)NC1CC2CCCC(C1)N2Cc1ccco1 (stereo unspecified)	none
O=C(NC(=S)NC1CCN(Cc2ccccc2)CC1)c1ccc(F)cc1	none
Cc1ccc(CCN=c2c([N+](=O)[O-])nn(-c3ccccc3)n2O)cc1	D2 ag-2 inconclusive, D2 PAM-1 67.3
O=C1c2ccccc2C(=O)c2c(Nc3ccc(CCO)cc3)ccc(O)c21	D2 ag-2 41
COc1ccc(NC(=O)CCCN2C(=O)CCn3nc(-c4cn(C)c5ccccc45)cc32)cc1	none (no result: D2 ag-2, D2 PAM-1, D2 antagonist)
Cc1ccc(NC(=O)C2C3C=CC4(O3)C2C(=O)N(CCN2CCOCC2)C4C(=O)NC2CCCCC2)cc1C (stereo unspecified)	none
CN(C)C1=NC[C@H](Cc2ccccc2)N1CCc1cccc(F)c1	none
COc1ccc(Cl)cc1NC(=O)Nc1cccc([N+](=O)[O-])c1C	D2 antagonist 66
CC(=O)Nc1ccc(Oc2ccc(-c3noc(C)n3)cc2)cc1	none
C=CCn1c(SCC(=O)Nc2ccc(C(=O)O)cc2)nc2sc(C)c(C)c2c1=O	none
Cc1cc(=O)n(CCCO)c(O)c1C#N	D2 PAM-1 inconclusive
Oc1ccc(N=Cc2ccc(-c3cccs3)s2)cc1	D2 PAM-1 56.5
Fc1ccc(-c2noc3ncnc(NC4CCCCC4)c23)cc1	none (no result: D2 ag-2, D2 PAM-1, D2 antagonist)
CC(=O)N1c2ccc(C)cc2C(c2ccccc2)CC1C (stereo unspecified)	none (no result: D2 ag-1, D2 PAM-2, D2 antagonist)
COC(=O)c1ccccc1NS(=O)(=O)c1ccc(F)cc1	D2 PAM-2 43.8, D2 antagonist 32.1
CC(=O)c1c(C)[nH]c(C(=O)Nc2nc(C)cs2)c1C	D2 antagonist 32.9
CCOc1ccc(C(=O)NCCC2=CCCCC2)cc1OCC	D2 antagonist 38
CSc1ccc2c(c1)C(N1CCN(C)CC1)Cc1ccccc1S2 (stereo unspecified)	D2 antagonist 81
COc1cc(Br)cc(/C=N/N(CCO)C2=NS(=O)(=O)c3ccccc32)c1OC	D2 antagonist 38
Cn1c(SCC(=O)N2CCN(c3ccccc3)CC2)nnc1-c1ccco1	none
Cc1cc(C)n2nc(SCc3nnc(-c4ccccc4Br)o3)nc2n1	D2 PAM-2 44
Cc1ccc(C(=O)c2c(C)oc3c2C(=O)C(=O)c2ccccc2-3)cc1	D2 ag-2 inconclusive, D2 PAM-1 74.3
Cc1cnn(C(=O)c2cc(-c3ccccc3)nc3ccccc23)c1	D2 antagonist 55
Cc1ccc(NC(=O)c2ccc3c(c2)OCCO3)cc1S(=O)(=O)Nc1cccc(Cl)c1	D2 antagonist 31
CC(=O)N1CCN(C(=S)NC(=O)C23CC4CC(CC(C4)C2)C3)CC1	D2 PAM-2 33.9
CCCCn1c2ccccc2c2nnc(SCC(=O)NC3=NN=C(c4ccccc4)CS3)nc21	D2 antagonist 70 (no result: D2 ag-2, D2 PAM-1)
CCCCSc1nnc2n(-c3cccc(C)c3)c(=O)c3c4c(sc3n12)CCCC4	none (no result: D2 ag-2, D2 PAM-1, D2 antagonist)
COc1ccc(/C(C)=N/Nc2nccnc2Cl)cc1	D2 antagonist 36
CCCCCn1c(=O)[nH]c2cc(C(=O)NCc3ccc(OC)cc3)ccc2c1=O	none (no result: D2 ag-2, D2 PAM-1, D2 antagonist)
Cc1ccc(C(=O)NCCN2C3=NC[C@@H](Cc4ccccc4)N3C[C@H]2Cc2ccc(O)cc2)cc1Br	D2 antagonist 68.1
CCn1c(C)nc2cc(C(=O)N/N=C/c3ccc(O)c(O)c3O)ccc21	D2 ag-1 32
COc1ccc(CCN2C(=O)CC(N3CCN(S(=O)(=O)c4ccccc4)CC3)C2=O)cc1 (stereo unspecified)	D2 PAM-2 31
O=C(N/C=N/OCc1ccc(Cl)cc1Cl)NOCc1c(Cl)cccc1Cl	D2 antagonist 31
